Inhibition data for 60 molecules are collected here from PubChem BioAssay AID1578 (Sanford-Burnham Center for Chemical Genomics, 2009).

As usually defined, the inhibition is the change of the read-out against control, counted positive when it falls.

Among all 290,000 compounds or so, about 3,000 (1%) were called active. No stated cut-off is given here; in the data, active means inhibition mostly above about 36% (no sharp cut-off); inactive means mostly below about 34%. The sample as a whole holds a higher share of actives than the screen did.

The test is described as follows: NOD1 signaling inhibitors, primary screen, cell-based, luminescence, uHTS (AID 1578).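 Further: HEK-293T reporter cells stimulated with the NOD1 agonist gamma-tri-DAP.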 Conditions: NOD1-driven NF-kB luciferase reporter cells, at 4 µM, stronger effect = higher value. On the technique in general: Reporter assays use an easily measured gene product as a stand-in for the process of interest.
As to `O=C(NNc1cc(Cl)ccc1Cl)C1CCC1`, the inhibition was -7.1% (inactive).

On to `CCOC(=O)c1ccc(-n2c(C)ccc2C)cc1`, for which the inhibition is -10.6% (inactive).

`Cc1nn(C)cc1/C=C/C(=O)c1cccs1`: the inhibition was 112% (active).

In the case of `O=C(NCC1CCCO1)c1cccc(Oc2ccc([N+](=O)[O-])cc2)c1` (stereo not given), the inhibition was -20.6% (inactive).

`Cc1ccc2c(c1)C(c1ccc(F)cc1)N(C(=O)c1ccc(S(=O)(=O)N(C)C)cc1)CC(=O)N2` (stereo not given): the inhibition was 3.7% (inactive).

Consider `O=C(CCC1CCCCC1)Nc1nnc(C(F)(F)F)s1`, for which the inhibition is 77.4% (active).

`CC(C)OC(=O)CC(=O)CSc1nc2c(cc1C#N)CCCCC2`: the inhibition is -26.3% (inactive).

With `COC(=O)c1cc(C)ccc1OCc1ccc([N+](=O)[O-])cc1`, the inhibition is -8.7% (inactive).

Take `COCCn1nnnc1CN(Cc1cc2cc(OC)c(OC)cc2[nH]c1=O)C1CCCC1`: the inhibition is -13.9% (inactive).

As to `C=CCSC1=NN2CCS(=O)(=O)N=C2S1`, the inhibition was -14.6% (inactive).

On to `Cc1sc(Cc2nc(O)cs2)nc1-c1ccccc1`, for which the inhibition is 97.9% (active).

In the case of `CCOc1ccc(CC2NCCc3cc(OCC)c(OCC)cc32)cc1OCC` (stereo not given), the inhibition is -27.9% (inactive).

For `O=c1c2ccccc2cnn1CCOc1ccccc1`, the inhibition was 67.1% (active).

As for `O=C(CN(C(=O)c1ccccc1Cl)N1C(=O)C2C3C=CC(C3)C2C1=O)c1cccs1` (stereo not given), the inhibition was -17% (inactive).

For the molecule `C#CCOC(=O)CCCNc1ccc([N+](=O)[O-])cc1[N+](=O)[O-]`, the inhibition is -22.8% (inactive).

Consider `O=C(CS(=O)c1ccc(C(F)(F)F)cc1[N+](=O)[O-])Oc1ccccc1` (stereo not given), for which the inhibition was 21.2% (inactive).

For the molecule `Cc1nc2ccccc2c2oc(C(=O)NCc3ccc4c(c3)OCO4)cc12`, the inhibition is 38.5% (inactive).

Turning to `N#C/C(=C(/O)COC(=O)CCCNC(=O)c1ccc(Cl)cc1)c1nc2ccccc2[nH]1`, the inhibition was 86.4% (active).

As for `O=C(CSCC(=O)Nc1ccccc1)N/N=C/c1c(O)ccc2ccccc12`, the inhibition is 86.4% (active).

As for `O=C(Oc1c(Cl)cc(Cl)c2cccnc12)c1cccc([N+](=O)[O-])c1`, the inhibition was 105% (active).

For the molecule `O=C(Nc1cccc(Cl)c1)c1cccnn1`, the inhibition is -9.2% (inactive).

Regarding `COc1ccc2c(C)cc(SCC(=O)Nc3cccnc3Cl)nc2c1`, the inhibition was -12.9% (inactive).

Take `N/C(=N\OC(=O)c1ccccc1Cl)c1ccccn1`: the inhibition was 54.7% (active).

As for `CCC(=O)Nc1nc2nc(C)cc(=O)n2[nH]1`, the inhibition is 57.1% (active).

As to `COc1cc(/C=N/O)cc(Br)c1OC`, the inhibition is 6.6% (inactive).

For `COc1ccc(-c2nnc3n2N=C(C)CS3)cc1`, the inhibition is 8.4% (inactive).

As to `O=C1NN(c2ccccc2)C(=O)/C1=C/c1ccc(-c2ccc(C(=O)O)cc2)o1`, the inhibition was -32% (inactive).

For `COCCN1C(=O)c2cc(C(=O)Nc3cccc(F)c3)ccc2C1Nc1cccc(F)c1` (stereo not given), the inhibition is 2.2% (inactive).

Take `CCn1c(SCC(=O)NC2CCCCC2)nnc1-c1ccccn1`: the inhibition was 2.9% (inactive).

With `CN(CCO)c1cnccn1`, the inhibition is -22.7% (inactive).

For the molecule `CCOc1cccc2c1OC1(C)CC2NC(=O)N1c1cccc(C(=O)N2CCN(c3ccccn3)CC2)c1` (stereo not given), the inhibition was 76.5% (active).

Regarding `O=C(CSc1nnc(Cn2c(=O)sc3ccccc32)n1CCc1ccccc1)N1CCOCC1`, the inhibition is -11.3% (inactive).

On to `COc1ccc2ccccc2c1CNCc1ccc(C)cc1`, for which the inhibition was -32.1% (inactive).

Consider `CCN(CC)S(=O)(=O)c1ccc(OC)c(NC(=O)CC2CCCC2)c1`, for which the inhibition is -26.7% (inactive).

For the molecule `CCN(CCCNC(=O)CN1C(=O)COc2ccccc21)c1cccc(C)c1`, the inhibition is 14.9% (inactive).

Consider `Brc1ccc(N=Nc2ccc3ccccc3n2)cc1`, for which the inhibition was 43.4% (active).

For the molecule `Cc1ccc(NS(=O)(=O)c2c(C)[nH]c(C)c2C(=O)N2CCCCC2)cc1F`, the inhibition is -24.4% (inactive).

With `O=C(/C=C/c1ccccc1)Nc1sc2c(c1C(=O)O)CCC2`, the inhibition was -2.6% (inactive).

Turning to `CCn1c(-c2ccccc2)c(C(=O)CC#N)c2ccccc21`, the inhibition was -39.5% (inactive).

On to `Cc1cc(C)nc(NC2=NCC(=O)N2CCc2c[nH]c3ccccc23)n1`, for which the inhibition was -8.6% (inactive).

Turning to `CCOc1ccc(C(=O)Nc2cccc3ncccc23)cc1Cl`, the inhibition was 8.8% (inactive).

As for `Cc1ccccc1CN1CCc2cc([N+](=O)[O-])ccc21`, the inhibition is 58.2% (active).

Consider `C=CCNc1cnn(-c2ccc(C)cc2)c(=O)c1Sc1ccc(C)cc1`, for which the inhibition is 11.6% (inactive).

Turning to `N#CC1=C(S)N(c2ccccc2)C(c2ccco2)NC1=O` (stereo not given), the inhibition is 68.4% (active).

Consider `CCOc1cc(C(C(=O)NCC2CCCO2)N(C(=O)Cn2nnc3ccccc32)c2ccccc2C(C)=O)ccc1O` (stereo not given), for which the inhibition was -47.9% (inactive).

As for `CCc1c(C)nc2c(Br)cccc2c1SCCC#N`, the inhibition is 22.1% (inactive).

As for `Cc1nnc(NC(=O)CSc2ccc(-c3ccc(Cl)cc3)nn2)s1`, the inhibition is -24.7% (inactive).

For `C=CCc1cccc(/C=N/NC(=O)C(C)Nc2cccc(C)c2)c1O` (stereo not given), the inhibition was 53.5% (active).

`N#Cc1c(Nc2ccccc2)sc(C(=O)c2ccccc2)c1N`: the inhibition was 0.9% (inactive).

As for `O=C(O)c1ccc(N/N=C/c2ccc(C(F)(F)F)cc2)cc1`, the inhibition is 17.4% (inactive).

As for `Cc1cccc(C)c1NC(=O)COn1nnc2ccc(C(F)(F)F)cc21`, the inhibition is -17.2% (inactive).

Consider `CCOc1ccc(/C=C/c2c([N+](=O)[O-])c(=O)n(C)c(=O)n2C)cc1`, for which the inhibition was -27.7% (inactive).

Turning to `CCOc1cc(/C=C2/COc3ccccc3C2=O)ccc1OCC(=O)N(C)C`, the inhibition was 36.8% (inactive).

For the molecule `CC(=O)c1cccc(NC(=O)Cn2cnc(S(=O)(=O)N3CCOCC3)c2)c1`, the inhibition was -18.3% (inactive).

On to `CCN1CCN(Cc2ccc(NC(=O)c3ccc(C)c(NC(=O)c4cc(-c5ccc(Br)cc5)n[nH]4)c3)cc2C(F)(F)F)CC1`, for which the inhibition is -4.1% (inactive).

With `COc1ccccc1P(=O)(Cc1ccccc1[N+](=O)[O-])c1ccccc1` (stereo not given), the inhibition was -7.4% (inactive).

Take `CCN(CC)S(=O)(=O)c1ccc(C(=O)NCCCn2ccnc2)cc1`: the inhibition was -65.6% (inactive).

As to `O=C(NCCCn1ccnc1)/C(=C\c1cccnc1)NC(=O)c1ccco1`, the inhibition was -5.2% (inactive).

Take `CC(C)C[C@H](NC(=O)N1CCn2c1nc1ccccc12)C(=O)N[C@@H](C(=O)O)c1ccccc1`: the inhibition was -6% (inactive).

As to `CC(C)(C)n1cnc2cc(NC(=O)c3ccccc3)ccc21`, the inhibition was -12.2% (inactive).
